Reference: PubChem BioAssay
The source made the active and inactive calls.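 Rule for the calls, unless noted: active = NADPH fluorescence slope more negative than the mean of all samples by about 3 SD, 99.7% confidence; inactive = the rest.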

Assays:
[1] = inhibitors of TNFa-induced NFkB p65 translocation, primary screen, imaging, HUVEC, MLSMR starter and 10KST1 sets (AID 438;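 active = inhibition above 20% together with a positive visual image hit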;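 note: compound added about 3h40 before a 20 min TNFalpha stimulation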;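 for inhibition: signal is the nuclear over cytoplasmic p65 intensity ratio per well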); conditions: HUVEC TNFa-induced p65 nuclear translocation; cell count: measured here: nuclei count (cytotoxicity indicator), at 2.08 µM; inhibition: at 2 µM, stronger effect = higher value, 0% TNFa-plus-vehicle, 100% no-TNFa wells
[2] = reduction of polyQ htt aggregates in cells – imaging, exon1htt(103Q)mCFP cells, high-content imaging, primary screen (AID 483;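 active = visual image review flags a hit and inhibition of aggregation exceeds 20%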;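 note: compound exposure lasted 3 days before fixation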;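 for nuclei count: percent of the per-plate median nuclei count of sample wells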); conditions: exon1htt(103Q)mCFP cell line, aggregate imaging, at 2 µM; inhibition of aggregation: stronger effect = higher value; nuclei count: measured here: cell count, toxicity
[3] = endothelial E-selectin expression blockers – imaging, HUVEC, immunofluorescence, MLSMR starter and 10KST1 sets, primary screen (AID 487;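 active = visually confirmed hit in the image check and inhibition above 20%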;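 for inhibition: signal is fraction of cell area covered by stained E-selectin grains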;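 for nuclei count: 100% = median nuclei count of all wells on the same plate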); conditions: HUVEC TNFalpha-induced E-selectin immunofluorescence imaging, at 2 µM; inhibition: stronger effect = higher value; nuclei count: measured here: cell number, toxicity
[4] = target: Voltage-gated potassium channel subunit beta-2 (Rattus norvegicus) (UniProt P62483); test: inhibitors of rat Kvbeta2 reductase activity – biochemical, NADPH fluorescence, primary screen (AID 622;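 active = fluorescence slope higher than the sample average by over 3 SD, cut at about -0.22 in these data, passing the limit was not always enough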;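 note: slope of raw intensity against log time taken from 70 to 1610 s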); conditions: recombinant KvBeta, 4-cyanobenzaldehyde reduction, at 10 µM, stronger effect = higher value
[5] = target: Voltage-gated potassium channel subunit beta-2 (Rattus norvegicus) (UniProt P62483); test: enhancers of rat Kvbeta2 NADPH turnover – biochemical, NADPH fluorescence, primary screen (AID 623); conditions: Recombinant KvBeta, NADPH fluorescence decrease slope, 10 min; at 10 µM; stronger effect = lower value;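 note: fluorescence intensity change per second fitted from 20 to 320 s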
[6] = target: Alpha-2C adrenergic receptor (Homo sapiens) (UniProt P18825); test: compounds altering alpha2C-coupled GIRK flux – cell-based, HEK293 alpha2C/GIRK1/2, thallium flux, primary screen (AID 624;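 active = fluorescence slope after compound addition differing from the mean of all screened samples at 99.7% confidence, in either direction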;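 note: slope of fluorescence ratio to pre-addition baseline per second over 15 to 24 s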); conditions: thallium flux BTC fluorescence, at 10 µM, actives lie on both sides
[7] = blockers of RIG-like receptor reporter activation – cell-based, Sendai virus stimulus, luciferase, 10K MLSCN set, TLR/RLR signaling modifier project, primary screen (AID 602276;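 active = inhibition at or above 50% at 10 µM; inactive = inhibition below 50%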;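 note: firefly luciferase from ISG56 promoter only with Renilla not read in this screen; 0% = Sendai virus plus DMSO and 100% = medium plus DMSO without virus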); conditions: HEK293 RL24 IRF3 luciferase reporter, at 10 µM, stronger effect = higher value
[8] = TLR3 IRF3 reporter activation blockers – cell-based, poly I:C stimulus, luciferase, 10K MLSCN set, primary screen (AID 602277;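 active = inhibition of the reporter signal at or above 50%; inactive = inhibition below 50%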); conditions: HEK293-TLR3 RL24 IRF3 luciferase reporter, at 10 µM, stronger effect = higher value

Sequence of Voltage-gated potassium channel subunit beta-2 (Rattus norvegicus) (P62483 whole entry, looked up): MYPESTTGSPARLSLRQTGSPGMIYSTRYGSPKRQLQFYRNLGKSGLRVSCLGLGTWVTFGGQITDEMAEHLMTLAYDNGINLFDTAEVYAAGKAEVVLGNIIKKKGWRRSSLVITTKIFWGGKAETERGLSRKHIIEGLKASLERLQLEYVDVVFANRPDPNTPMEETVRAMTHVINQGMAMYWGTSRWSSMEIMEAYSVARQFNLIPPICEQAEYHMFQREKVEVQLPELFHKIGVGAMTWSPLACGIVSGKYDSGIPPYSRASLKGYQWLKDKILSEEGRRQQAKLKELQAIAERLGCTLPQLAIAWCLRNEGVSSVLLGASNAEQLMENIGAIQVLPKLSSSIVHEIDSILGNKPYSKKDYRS
Sequence of Alpha-2C adrenergic receptor (Homo sapiens) (P18825 whole entry, looked up): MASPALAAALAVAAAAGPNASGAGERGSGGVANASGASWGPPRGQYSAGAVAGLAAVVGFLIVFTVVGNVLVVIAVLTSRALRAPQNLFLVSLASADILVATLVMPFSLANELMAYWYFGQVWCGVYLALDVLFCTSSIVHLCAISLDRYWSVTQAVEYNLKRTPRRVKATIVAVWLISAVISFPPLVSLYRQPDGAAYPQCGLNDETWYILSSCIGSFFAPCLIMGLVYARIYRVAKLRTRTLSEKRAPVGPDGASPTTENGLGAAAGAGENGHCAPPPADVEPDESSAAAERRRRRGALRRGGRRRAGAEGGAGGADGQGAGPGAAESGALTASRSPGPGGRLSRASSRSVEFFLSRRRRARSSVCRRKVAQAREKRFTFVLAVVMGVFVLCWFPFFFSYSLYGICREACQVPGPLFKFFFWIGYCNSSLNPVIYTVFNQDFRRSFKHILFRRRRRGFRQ

Row | SMILES | cell count [1] | inhibition [1] | inhibition of aggregation [2] | nuclei count [2] [%] | inhibition [3] | nuclei count [3] [%] | fluorescence slope [4] | NADPH fluorescence slope [5] | slope [6] | inhibition [7] | inhibition [8]
1 | c1ccc(-n2cnc3cc(NCc4ccccn4)ccc32)cc1 | 469 | -5.7% (inactive) | 25.1% (inactive) | 102 | -28.1% (inactive) | 183 | -0.596 (inactive) | -4.4e-05 (inactive) | 0.00529 (inactive) | 20.8% (inactive) | -8.3% (inactive)
2 | O=C(O)CC1NC(=O)N(c2ccccc2)C1=O (stereo not drawn) | 540 | -4.6% (inactive) | 5.1% (inactive) | 95.5 | -106% (inactive) | 114 | -0.599 (inactive) | 1.8e-06 (inactive) | 0.00411 (inactive) | 16.4% (inactive) | 21.9% (inactive)
3 | O=C1CN(Cc2ccccc2)C(=NCc2ccco2)S1 | 446 | 3.4% (inactive) | -5.3% (inactive) | 99.8 | 13.6% (inactive) | 97.4 | -0.451 (inactive) | -2.2e-05 (inactive) | 0.00487 (inactive) | 8.96% (inactive) | 30.9% (inactive)
4 | COc1ccc(-n2c(SCC(=O)c3c(N)n(C)c(=O)n(C)c3=O)nc3ccccc32)cc1 | 735 | 1.4% (inactive) | 10.2% (inactive) | 110 | -35.8% (inactive) | 106 | -0.581 (inactive) | -4.1e-05 (inactive) | 0.00517 (inactive) | 10.6% (inactive) | 14.8% (inactive)
5 | Cc1nn(C(=O)c2ccc3c(c2)OCO3)c(N)c1-c1ccccc1 | 581 | 5.1% (inactive) | 11.7% (inactive) | 91.3 | -19.8% (inactive) | 106 | -0.451 (inactive) | 1.4e-05 (inactive) | 0.00618 (inactive) | -23.3% (inactive) | -108% (inactive)
6 | CCOC(=O)Cn1nc(-c2ccc(C)cc2)ccc1=O | 534 | -21% (inactive) | 31% (inactive) | 121 | -42.9% (inactive) | 108 | -0.393 (inactive) | -0.000149 (inactive) | 0.00747 (inactive) | -9.24% (inactive) | -5.48% (inactive)
7 | CCn1c(SCc2nc3ccccc3c(=O)[nH]2)nnc1-c1cccnc1 | 628 | -11.9% (inactive) | -9.6% (inactive) | 107 | -66.6% (inactive) | 114 | -0.525 (inactive) | 7.8e-06 (inactive) | 0.00487 (inactive) | 21.2% (inactive) | 25% (inactive)
8 | COC(=O)c1ccc(NC(=O)C2CC(=O)N(c3cc(C)ccc3C)C2)cc1 (stereo not drawn) | 504 | 6.6% (inactive) | 8.1% (inactive) | 92.6 | -29.9% (inactive) | 95.1 | -0.587 (inactive) | -9.6e-06 (inactive) | 0.00549 (inactive) | -15.3% (inactive) | -26.3% (inactive)
9 | Cc1ccc(-c2nnc3c4ccccc4c(C)nn23)cc1NC(=O)c1ccco1 | 641 | -11% (inactive) | 17.5% (inactive) | 102 | -106% (inactive) | 115 | -0.602 (inactive) | 2.3e-05 (inactive) | 0.00729 (inactive) | -0.847% (inactive) | -4.54% (inactive)
10 | O=S(=O)(c1ccc(S(=O)(=O)N2CCN3CCCC3C2)cc1)N1CCCC1 (stereo not drawn) | 575 | -5.3% (inactive) | 31.8% (inactive) | 49.8 | 34.6% (inactive) | 85 | -0.359 (inactive) | -3.4e-05 (inactive) | 0.00601 (inactive) | 6.16% (inactive) | 28.2% (inactive)
11 | COCCn1nnnc1CN1CCC(Cc2ccccc2)CC1 | 513 | -16.4% (inactive) | -12.1% (inactive) | 113 | -71.7% (inactive) | 96.1 | -0.484 (inactive) | -6.1e-05 (inactive) | 0.00482 (inactive) | 12.6% (inactive) | 13.6% (inactive)
12 | Cc1cc(NC(=O)c2cnn3c(C(F)F)cc(C4CC4)nc23)no1 | 747 | -3.3% (inactive) | 23% (inactive) | 100 | 27.3% (inactive) | 98.5 | -0.486 (inactive) | -3.5e-05 (inactive) | 0.00638 (inactive) | 9.48% (inactive) | 19.3% (inactive)
13 | CCOc1cc(C(=O)N(C)Cc2cc3cc(OC)ccc3[nH]c2=O)cc(OCC)c1OCC | 394 | 4% (inactive) | 18.6% (inactive) | 83.8 | -174% (inactive) | 211 | -0.207 (inactive) | -1.5e-05 (inactive) | 0.00515 (inactive) | 15.8% (inactive) | 18.6% (inactive)
14 | CCCC(=O)OCCn1c(Br)nc2c1c(=O)[nH]c(=O)n2C | 627 | -9.1% (inactive) | -10% (inactive) | 127 | -46.5% (inactive) | 121 | -0.509 (inactive) | -3.2e-05 (inactive) | 0.00531 (inactive) | 20.4% (inactive) | 15.6% (inactive)
15 | Cc1ccc2c(c1)NC(=O)C(CC(=O)NC1CCCCC1C)O2 (stereo not drawn) | 611 | 2% (inactive) | 22% (inactive) | 86.3 | 21.5% (inactive) | 114 | -0.51 (inactive) | -4.1e-05 (inactive) | 0.00567 (inactive) | 9.73% (inactive) | 1.78% (inactive)
16 | CCSC1=C(C#N)C(c2ccccc2OC)CC(=O)N1 (stereo not drawn) | 631 | -1.9% (inactive) | -4.5% (inactive) | 86.7 | -16.2% (inactive) | 106 | -0.436 (inactive) | 1.7e-05 (inactive) | 0.00579 (inactive) | -0.399% (inactive) | 17.9% (inactive)
17 | Cc1noc(/C=C/N(C)C)c1S(=O)(=O)N1CCCC(C(=O)N2CCc3ccccc32)C1 (stereo not drawn) | 620 | -4% (inactive) | -4.7% (inactive) | 86.6 | -16.5% (inactive) | 95.3 | -0.537 (inactive) | -5.3e-05 (inactive) | 0.00689 (inactive) | 11.8% (inactive) | 45.3% (inactive)
18 | CSc1ccc(S(=O)(=O)Nc2cccc(F)c2)cc1 | 342 | 1% (inactive) | -4.6% (inactive) | 82.9 | -34.7% (inactive) | 96.9 | -0.408 (inactive) | -5.1e-05 (inactive) | 0.00352 (inactive) | 15.7% (inactive) | 26.6% (inactive)
19 | CC1CCC(NC(=O)Cn2ncc3ccccc32)CC1 (stereo not drawn) | 728 | -3.7% (inactive) | -13.1% (inactive) | 118 | -59.2% (inactive) | 106 | -0.577 (inactive) | -4.8e-05 (inactive) | 0.00746 (inactive) | -43.1% (inactive) | -111% (inactive)
20 | CCCCNC(=O)Cn1c(=O)n(C)c2ccccc21 | 600 | 6.9% (inactive) | -14.7% (inactive) | 111 | 35.9% (inactive) | 103 | -0.549 (inactive) | -6.8e-06 (inactive) | 0.00707 (inactive) | 9.9% (inactive) | 30% (inactive)
21 | O=C(CCn1c(=S)[nH]c2ccccc2c1=O)NCC1CCCO1 (stereo not drawn) | 491 | 9.4% (inactive) | 6% (inactive) | 99.2 | 8% (inactive) | 109 | -0.622 (inactive) | -8.8e-06 (inactive) | 0.0038 (inactive) | 8.18% (inactive) | 2.45% (inactive)
22 | CCOC(=O)c1cc2sccc2n1Cc1ccccc1 | 417 | 7.3% (inactive) | -5.2% (inactive) | 101 | -147% (inactive) | 99.7 | -0.598 (inactive) | -9.9e-06 (inactive) | 0.00361 (inactive) | -10.3% (inactive) | -7.29% (inactive)
23 | COc1ccccc1OCCSc1nc2ccccc2c(=O)[nH]1 | 361 | 3.5% (inactive) | -4.7% (inactive) | 89.3 | -49.6% (inactive) | 86.8 | -0.35 (inactive) | -5.3e-05 (inactive) | 0.00628 (inactive) | -4.62% (inactive) | -5.54% (inactive)
24 | Cc1ccc(CNC(=O)COC(=O)c2c(C)noc2C)cc1 | 581 | 6.9% (inactive) | 23.2% (inactive) | 89.7 | 46% (inactive) | 57.1 | -0.449 (inactive) | -4.4e-05 (inactive) | 0.00349 (inactive) | -1.51% (inactive) | 16.4% (inactive)
25 | CSc1ccc(-c2nc(CSCC(=O)N3CCOCC3)c(C)o2)cc1 | 243 | 2.7% (inactive) | -6% (inactive) | 89.5 | -16.1% (inactive) | 101 | -0.523 (inactive) | -5.8e-05 (inactive) | 0.00525 (inactive) | -23.3% (inactive) | -88.4% (inactive)
26 | COc1ccc(Cl)cc1S(=O)(=O)N1CCN(c2ccc(F)cc2)CC1 | 657 | -1.1% (inactive) | -29.1% (inactive) | 101 | 36.7% (inactive) | 137 | -0.319 (inactive) | -1.3e-05 (inactive) | 0.00495 (inactive) | 46.4% (inactive) | 0.0275% (inactive)
27 | CC(=O)c1ccc(NC2OC(C)C(O)C(O)C2O)cc1 (stereo not drawn) | 329 | 4.3% (inactive) | -0.6% (inactive) | 93.8 | -90% (inactive) | 103 | -0.382 (inactive) | -8.6e-06 (inactive) | 0.00391 (inactive) | -11.5% (inactive) | -11.5% (inactive)
28 | COC(=O)c1ccccc1NC(=O)CSc1nc2c(c(=O)n(C)c(=O)n2C)n1C | 470 | 1% (inactive) | -5.1% (inactive) | 95.9 | 9.9% (inactive) | 119 | -0.382 (inactive) | 2e-05 (inactive) | 0.00766 (inactive) | -17.1% (inactive) | -34.2% (inactive)
